# Measurements published in PubChem BioAssay (EPA / NIEHS).
# Records with an inconclusive call do not appear. Calls of active or inactive are those of the source. How the source made its calls, unless noted: active means hit-call score of the fitted dose curve at least 0.9, where 1 is the maximum; inactive means score below 0.9.
# What was measured:
# [1] = IUF_NPC2-5_viability_120hr: Viability Assessment at 120 hours in the Leibniz Research Institute for Environmental Medicine (IUF) Neural Progenitor Cell Migration and Differentiation Assay (NPC2-5) (AID 2284312)
# How it was run: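 Alamar blue resorufin fluorescence read after 5 days of differentiation, with compound present from day 0 and replenished at day 3. Primary hNPC spheres on laminin-coated plates, 37C; seven concentrations plus solvent control, fitted against DMSO.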
# [2] = CCTE_Mundy_HCI_iCellGluta_NOG_NeuriteLength: CCTE's Neurite Outgrowth Assay in iCellGluta cells for Neurite Length, Mundy Lab (AID 2284318; active means hit-call score of the fitted dose curve at least 0.9, where 1 is the maximum)
# How it was run: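 Automated high-content imaging of betaIII-tubulin (Alexa Fluor-488) and Hoechst-stained cells gave neurite length, normalized to the DMSO baseline.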
# [3] = TAMU_PeakParms_SingleDonor1434_Asystole: Texas A&M University (TAMU) 1.5-hr Human Induced Pluripotent Stem Cell (iPSC)-derived Cardiomyocytes Calcium (Ca+2) Flux Assay for Cardiotoxicity: Asystole (quiescence of beating) (AID 2284328; active means hit-call score of the fitted dose curve at least 0.9, where 1 is the maximum)
# How it was run: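 Average Ca2+-flux peak frequency (beats/s) was recorded in single-donor iPSC-derived cardiomyocytes after 90 min exposure (0.2–100 uM final, 0.5% DMSO). Asystole POD set as EC95 against DMSO, no preprocessing.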
# [4] = system: Brachyury (BRA) Protein Expression, Deisenroth Lab, TBXT (gene 6862); assay: CCTE_Deisenroth_DEVTOX-GLR_legacy_Bra: (Legacy) CCTE's DevTox GLR-Endo Assay Evaluation of Brachyury (BRA) Protein Expression, Deisenroth Lab (AID 2284329)
# How it was run: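 Human pluripotent RUES2-GLR line was exposed twice during 48 h differentiation to a 10-point series, 1 nM - 200 uM. Fraction of Bra-positive cells was scored by imaging against pluripotent baseline and fitted after 0.2% DMSO subtraction.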
# [5] = CCTE_Deisenroth_DEVTOX-GLR_legacy_CellCount: (Legacy) Viability Assessment in CCTE's DevTox GLR-Endo Assay, Deisenroth Lab (AID 2284331); details: actives raise or lower the signal
# How it was run: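 Nuclei count by fluorescence high-content imaging (5 fields/well) after 48 h differentiation of RUES2-GLR cells. Two exposures, 24 h apart; 1 nM - 200 uM series; n=4. Bidirectional fit vs DMSO.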
# [6] = IUF_NPC1_cytotoxicity_72hr: Cytotoxicity Assessment at 72 hours in the Leibniz Research Institute for Environmental Medicine (IUF) Neural Progenitor Cell Proliferation Assay (NPC1) (AID 2284332; active means hit-call score of the fitted dose curve at least 0.9, where 1 is the maximum;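 further: rising LDH signal means more cytotoxicity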)
# How it was run: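 Human fetal neural progenitor spheres (0.3 mm) in EGF/FGF proliferation medium, 37C, exposed 72 h without renewal. LDH release in supernatant read by resorufin fluorescence; gain of signal scored relative to dynamic range.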
# [7] = system: SRY-box transcription factor 17 (SOX17) Protein Expression, Deisenroth Lab, SOX17 (gene 64321); assay: CCTE_Deisenroth_DEVTOX-GLR_legacy_Sox17: (Legacy) CCTE's DevTox GLR-Endo Assay Evaluation of SRY-box transcription factor 17 (SOX17) Protein Expression, Deisenroth Lab (AID 2284341); details: actives raise or lower the signal
# How it was run: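 RUES2-GLR human pluripotent cells, seeded 24 h, then differentiated 48 h in defined media with two chemical exposures 24 h apart (1 nM - 200 uM, 10 points). Sox17+ fraction from high-content fluorescence imaging; bidirectional fit versus 0.2% DMSO.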
# [8] = system: TTR (gene 7276); assay: CCTE_GLTED_hTTR_0.5uM: CCTE's human Transthyretin (hTTR) Inhibition Assay, with 0.5uM TTR, Great Lakes Toxicology and Ecology Division (GLTED) Lab (AID 2284320)
# How it was run: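 Cell-free displacement assay in which human TTR at 0.5 uM was incubated with test chemical for 2 h. Displacement of the ANSA probe was read by fluorescence at 380 nm excitation/475 nm emission. Loss of signal was fitted in the positive direction versus DMSO.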
# [9] = CCTE_Mundy_HCI_iCellGluta_NOG_NeuriteCount: CCTE's Neurite Outgrowth Assay in iCellGluta cells for Neurite Count, Mundy Lab (AID 2284342; active means hit-call score of the fitted dose curve at least 0.9, where 1 is the maximum;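 further: chemical exposure about 48 hours starting 2 hours after plating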)
# Protocol: CCTE_Mundy_HCI_iCellGluta_NOG is a multiplexed, cell-based-readout assay that uses iCell GlutaNeurons from FUJIFILM Cellular Dynamics, Inc. (FCDI), human glutamatergic enriched neurons derived from induced pluripotent stem (iPS) cells, with measurements taken at 50.33 hours after chemical dosing in a microplate: 96-well plate.CCTE_Mundy_HCI_iCellGluta_NOG_NeuriteCount is one of four components of the CCTE_Mundy_HCI_iCellGluta_NOG assay. It measures neurite outgrowth related to number of neurites using High Content Imaging of fluorescently labelled markers.Data from the assay component CCTE_Mundy_HCI_iCellGluta_NOG_NeuriteCount was analyzed at the endpoint CCTE_Mundy_HCI_iCellGluta_NOG_NeuriteCount in the positive analysis fitting direction relative to DMSO as the negative control and baseline of activity. Using a type of morphology reporter, loss-of-signal activity can be used to understand developmental effects.
# Exposure starts 2 hours post-plating by adding 10 ul of the working solution to 90 ul of media in the wells for a 1/10 dilution. Forty-eight hours after chemical treatment cells are fixed by direct addition of 100 ul of warm (37C) Dulbecco's phosphate buffered saline (DPBS) fixative solution containing 8% paraformaldehyde, 8% sucrose, and 0.1% of 3 mg/ml Hoechst 33342 into each well. Primary antibodies are prepared by dilution in Immunocytochemical Staining Buffer (ISB), 10X Dulbecco's PBS, 0.1% Saponin, 5% Bovine Serum Albumin, 0.5% NaN3 (Sodium Azide) and betaIII-tubulin (rabbit anti-betaIII-tubulin, 1:800) followed by Alexa Fluor-488 secondary (1:500) to label neuronal cell bodies and neurites. A Cellomics ArrayScan VTi HCS Reader is used for automated image acquisition and analysis of neurite outgrowth.
# [10] = system: IYD (gene 389434); assay: CCTE_GLTED_hIYD: CCTE's human Iodotyrosine Deiodinase (xIYD) Inhibition Assay, Great Lakes Toxicology and Ecology Division (GLTED) Lab (AID 2284317; active means hit-call score of the fitted dose curve at least 0.9, where 1 is the maximum;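 further: cell-free human IYD enzyme made in baculovirus insect cells; iodide freed from monoiodotyrosine measured by cerium arsenite color change at 420 nm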)
# How it was run: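 hIYD: baculovirus-expressed human IYD deiodinated monoiodotyrosine for 3 h with test chemical; free iodide was measured by Sandell-Kolthoff absorbance at 420 nm and normalized to MNT and DMSO/NaOH controls.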
# [11] = CCTE_Deisenroth_5AR_NBTE_donor: CCTE's 5alpha-reductase NanoBRET Target Engagement Assay […], Deisenroth Lab (AID 2284319); details: actives raise or lower the signal
# How it was run: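 Donor NanoLuc luminescence at 460-20 nm is the read-out, serving artifact detection. Transiently expressed SRD5A2-NanoLuc in HEK293T; 5 h total chemical exposure, testosterone tracer added for the final 2 h; fitting bidirectional relative to DMSO baseline.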
# [12] = CCTE_Deisenroth_5AR_NBTE_acceptor: CCTE's 5alpha-reductase NanoBRET Target Engagement Assay - Autofluorescence Screen, Deisenroth Lab (AID 2284321); details: actives raise or lower the signal;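 further: compound fluorescence in the acceptor channel under 460 nm excitation flags autofluorescence artifacts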
# How it was run: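 Acceptor fluorescence intensity was read as an artifact-detection endpoint. Test chemicals at an assumed nominal 100 uM were excited at 460 nm across three independent runs. Activity was fitted bidirectionally against DMSO.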
# [13] = system: SRD5A2 (gene 6716); assay: CCTE_Deisenroth_5AR_NBTE_ratio: CCTE's 5alpha-reductase NanoBRET Target Engagement Assay - Ratio, Deisenroth Lab (AID 2284322); details: actives raise or lower the signal
# How it was run: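 HEK293T transiently expressing SRD5A2-NanoLuc; cells exposed to chemical (8-point, 10 nM - 29.9 uM) for 5 h total, testosterone tracer added for final 2 h. NanoBRET acceptor/donor ratio (650/460 nm), bidirectional fit vs DMSO.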
# [14] = CCTE_Mundy_HCI_iCellGluta_NOG_NeuronCount: CCTE's Neurite Outgrowth Assay in iCellGluta cells for Neuron Count, Mundy Lab (AID 2284340; active means hit-call score of the fitted dose curve at least 0.9, where 1 is the maximum;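 further: cells fixed about 48 h after compound addition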)
# How it was run: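 Neuron count read by automated high-content imaging of Hoechst 33342 and betaIII-tubulin/Alexa Fluor-488 labelling in human iPSC glutamatergic neurons. Activity fitted relative to DMSO.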
smiles,measurement,setting,value
O=C1NS(=O)(=O)c2ccccc21,outcome,[1],inactive
same,outcome,[2],inactive
same,outcome,[3],inactive
same,outcome,[4],inactive
same,outcome,[5],inactive
same,outcome,[6],inactive
same,outcome,[7],inactive
O=C(CC(=O)C(F)(F)C(F)(F)C(F)(F)F)c1cccs1,outcome,[2],inactive
same,AC50,[8],0.193 µM (active)
same,outcome,[9],inactive
O=C(O)C(F)(F)OC(F)(F)C(F)(F)OC(F)(F)C(F)(F)OC(F)(F)C(F)(F)C(F)(F)C(F)(F)F,AC50,[10],93.2 µM (active)
same,AC50,[8],1.11 µM (active)
CCCCCCCCCCCC,AC50,[10],38.4 µM (active)
same,outcome,[11],inactive
same,outcome,[12],inactive
same,outcome,[13],inactive
CCCCCCc1ccc(N)cc1,outcome,[11],inactive
same,outcome,[12],inactive
same,AC50,[13],50 µM (active)
CC(=O)Nc1ccc(O)cc1,outcome,[1],inactive
same,outcome,[3],inactive
same,outcome,[4],inactive
same,outcome,[5],inactive
same,outcome,[6],inactive
same,outcome,[7],inactive
COc1cc([N+](=O)[O-])ccc1N,outcome,[11],inactive
same,outcome,[12],inactive
same,AC50,[13],50 µM (active)
C=CC(=O)OCCC(F)(F)C(F)(F)C(F)(F)C(F)(F)C(F)(F)C(F)(F)C(F)(F)C(F)(F)F,outcome,[2],inactive
same,outcome,[14],inactive
same,outcome,[9],inactive
O=C(O)CCC(F)(F)C(F)(F)C(F)(F)C(F)(F)C(F)(F)F,AC50,[8],3.12 µM (active)
O=C(Nc1ccc(Cl)c(Cl)c1)c1cc(Cl)cc(Cl)c1O,AC50,[10],77.4 µM (active)
CCCCc1oc2ccccc2c1C(=O)c1cc(I)c(OCCN(CC)CC)c(I)c1,outcome,[11],inactive
same,outcome,[12],inactive
same,outcome,[13],inactive
same,AC50,[4],19.8 µM (active)
same,AC50,[5],18.2 µM (active)
same,AC50,[7],20.8 µM (active)
O=C1OC2(c3ccccc31)c1cc(I)c(O)c(I)c1Oc1c2cc(I)c(O)c1I,AC50,[11],2.23 µM (active)
same,AC50,[12],1.79 µM (active)
same,AC50,[13],6 µM (active)
